# Measurements as given in the supplement of paper PMC10338343.
# ± gives the standard deviation.
# Test system: MILI (PIWIL2) piRISC loaded with L1MC piRNA (26 nt)
# Assay: pre-steady-state target cleavage rate (min^-1); guide: L1MC piRNA 5'p-UAACUAAAUACUAUGCAAGCUGUAGG; MIWI and MILI are mouse PIWI proteins and EfPiwi is from a freshwater sponge; tags in brackets are library labels; higher = faster piRNA-guided slicing of the target
# Conditions: auxiliary factor: none (no GTSF1)
# Procedure, shortened: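 Using HEPES–potassium acetate buffer at 33 °C, 1 nM active affinity-purified piRISC with a single synthetic guide was mixed with 0.1 nM transcribed, DNA-blocked target RNA library for 0–8 or 0–960 min, with or without 500 nM GTSF1 partner protein. Uncleaved targets were sequenced and normalised to depth and to weakly complementary targets, and three trials were pooled with k3 capped at 0.0001 min^-1. A burst-and-steady-state fit gave the pre-steady-state cleavage rate.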
row,Sequence,pre-steady-state target cleavage rate
1,UCCUGCUACUGCUUGCAUAGUAUUUUGUUA,0.00318 ± 0.0029
2,UCCUCCUUCAGGUUGCAUAGUAUUUAGUUA,0.0102 ± 0.002
3,UCCUGGAUCAGCUUCAUAGUAUUUAGUUA,0.00548 ± 0.0028
4,UCCUGGUACAGCUUGCAUAGUAUUUAGUUG [g2:g24:cont:t1G],0.00995 ± 0.003
5,UCCUGGAUGACGUUGCAUAGUAUUUAGUUA,0.00683 ± 0.0027
6,UCCUCCUACAGGAAGCAUAGUAUUUAGUAA,0.00328 ± 0.0023
7,UCCUCCAACAGCUUGCAUAGUAAUUAGUUA,0.0065 ± 0.0021
8,UCCUGGAUCACCUAGCAUAGUAUUUAGUUA,0.00435 ± 0.0029
9,UCCUGCUACAGCUUGGAUAGUAUUAAGUUA,0.00579 ± 0.002
10,UCCUGCUACAGCUUGCAUAGUAUUUAGUCA,0.00397 ± 0.0022
11,UCCUGGAACAGCUACCAUAGUAUUUAGUUA,0.00403 ± 0.0022
12,UCCUCCUACAGUCUUGCAUAGUAUUUAGUUA,0.00736 ± 0.0023
13,UCCUGGAUGUACUUGCAUAGUAUUUAGUUA,0.0107 ± 0.0025
14,UCCUGCUACUGCUUGGAUAGUAUUUAGUUA,0.00763 ± 0.0018
15,UCCUCCUACAGCUUGCAUAGUCAUUUAGUUA,0.00422 ± 0.0022
16,UCCUCCUCCAGCUUGCAUAGUAUUUAGUUA,0.00605 ± 0.0026
17,UCCUGGAUCAGCAUGCAAAGUAUUUAGUUA,0.0074 ± 0.0018
18,UCCUCCUACAGCUUGCAUAGUAUCUUAGUUA,0.00811 ± 0.0026
19,UCCUGGUACUAGCUUGCAUAGUAUUUAGUUA,0.00943 ± 0.003
20,UCCUGGAUCAGGUUGCAUAGUAUUUAGUUA,0.00807 ± 0.0024
21,UCCUGGAUCACCUUGCAUAGUAAUUAGUUA,0.00446 ± 0.0029
22,UCCUGGAUGAGCUUGCCUAGUAUUUAGUUA,0.00475 ± 0.0027
23,UCCUGGAACAUGCUUGCAUAGUAUUUAGUUA,0.00694 ± 0.0023
24,UCCUGCUUCUGCUUGCAUAGUAUUUAGUUA,0.00864 ± 0.0018
